This passage reports inhibition results from ChEMBL document CHEMBL1961873, “Compounds: GSK PKIS; Assays: Nanosyn kinase panel” (2012).

Assay [1] addresses Rho-associated protein kinase 1 (Homo sapiens) (UniProt Q13464). Conditions: at 1 µM.
Assay [2] deals with Rho-associated protein kinase 2 (Homo sapiens) (UniProt O75116). Conditions: at 0.1 µM.
Assay [3] has the same target. To be noted: at 1 µM.
Assay [4] concerns the target Ribosomal protein S6 kinase alpha-1 (Homo sapiens) (UniProt Q15418). To be noted: at 0.1 µM.
Assay [5] shares this target. To be noted: at 1 µM.
Assay [6] concerns the target Ribosomal protein S6 kinase alpha-3 (Homo sapiens) (UniProt P51812). Conditions: at 0.1 µM.
Assay [7] shares this target. To be noted: at 1 µM.
Assay [8] concerns the target Ribosomal protein S6 kinase alpha-2 (Homo sapiens) (UniProt Q15349). To be noted: at 0.1 µM.
Assay [9] shares this target. Conditions: at 1 µM.
The target of assay [10] is Ribosomal protein S6 kinase alpha-6 (Homo sapiens) (UniProt Q9UK32). To be noted: at 0.1 µM.
For assay [11] the target is unchanged. Conditions: at 1 µM.
For assay [12], the target named is T1, Serine/threonine-protein kinase Sgk1 (Homo sapiens) (UniProt O00141).
T1 sequence (whole entry): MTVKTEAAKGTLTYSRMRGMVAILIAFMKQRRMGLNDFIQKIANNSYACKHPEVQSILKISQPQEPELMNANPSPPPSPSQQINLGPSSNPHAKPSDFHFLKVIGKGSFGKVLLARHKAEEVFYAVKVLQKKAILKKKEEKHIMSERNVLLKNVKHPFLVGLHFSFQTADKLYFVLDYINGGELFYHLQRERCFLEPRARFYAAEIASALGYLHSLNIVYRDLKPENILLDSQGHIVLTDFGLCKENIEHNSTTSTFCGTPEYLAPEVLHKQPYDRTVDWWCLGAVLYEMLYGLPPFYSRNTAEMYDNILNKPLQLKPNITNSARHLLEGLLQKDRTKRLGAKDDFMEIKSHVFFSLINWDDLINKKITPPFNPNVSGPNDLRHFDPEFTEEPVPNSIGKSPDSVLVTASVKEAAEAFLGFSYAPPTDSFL
Conditions: at 0.1 µM.

The target of assay [13] is T1, Serine/threonine-protein kinase Sgk1 (Homo sapiens). To be noted: at 1 µM.
Assay [14] has as its target T2, Serine/threonine-protein kinase Sgk2 (Homo sapiens) (UniProt Q9HBY8).
T2 sequence (whole entry): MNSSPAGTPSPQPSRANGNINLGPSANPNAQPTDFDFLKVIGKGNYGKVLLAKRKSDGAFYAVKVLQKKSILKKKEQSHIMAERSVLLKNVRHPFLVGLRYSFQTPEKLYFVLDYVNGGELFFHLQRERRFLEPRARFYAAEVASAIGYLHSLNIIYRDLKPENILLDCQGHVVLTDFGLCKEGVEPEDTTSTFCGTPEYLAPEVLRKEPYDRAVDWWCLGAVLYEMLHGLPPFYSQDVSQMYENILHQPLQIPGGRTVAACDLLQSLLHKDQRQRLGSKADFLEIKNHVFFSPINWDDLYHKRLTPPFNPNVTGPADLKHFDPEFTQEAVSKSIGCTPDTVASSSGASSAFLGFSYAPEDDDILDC
Conditions: at 0.1 µM.

Assay [15] has as its target T2, Serine/threonine-protein kinase Sgk2 (Homo sapiens). To be noted: at 1 µM.
In assay [16] the target is T3, Serine/threonine-protein kinase Sgk3 (Homo sapiens) (UniProt Q96BR1).
T3 sequence (whole entry): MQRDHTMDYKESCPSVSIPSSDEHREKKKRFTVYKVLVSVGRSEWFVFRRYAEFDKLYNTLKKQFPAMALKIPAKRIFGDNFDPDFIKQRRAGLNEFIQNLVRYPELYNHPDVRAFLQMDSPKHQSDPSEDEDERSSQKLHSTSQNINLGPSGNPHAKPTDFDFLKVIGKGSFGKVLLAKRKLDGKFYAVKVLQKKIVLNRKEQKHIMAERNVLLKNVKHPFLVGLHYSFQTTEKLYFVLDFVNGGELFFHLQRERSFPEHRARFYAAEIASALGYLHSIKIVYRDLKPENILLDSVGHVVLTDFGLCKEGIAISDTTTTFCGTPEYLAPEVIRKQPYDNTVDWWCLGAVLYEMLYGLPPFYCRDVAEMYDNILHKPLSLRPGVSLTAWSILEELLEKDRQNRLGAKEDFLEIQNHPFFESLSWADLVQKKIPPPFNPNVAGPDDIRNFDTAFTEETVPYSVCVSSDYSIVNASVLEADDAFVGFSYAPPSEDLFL
Conditions: at 0.1 µM.

Assay [17] addresses T3, Serine/threonine-protein kinase Sgk3 (Homo sapiens). Conditions: at 1 µM.
Assay [18] addresses 5'-AMP-activated protein kinase catalytic subunit alpha-1 (Homo sapiens) (UniProt Q13131). Conditions: at 0.1 µM.
Assay [19] has the same target. To be noted: at 1 µM.
For assay [20], the target named is 5'-AMP-activated protein kinase catalytic subunit alpha-2 (Homo sapiens) (UniProt P54646). Conditions: at 0.1 µM.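 Also: mean inhibition measured on the AMPK complex of alpha2, beta1 and gamma1 subunits.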
5'-AMP-activated protein kinase catalytic subunit alpha-2 (Homo sapiens), sequence (P54646 whole entry, looked up): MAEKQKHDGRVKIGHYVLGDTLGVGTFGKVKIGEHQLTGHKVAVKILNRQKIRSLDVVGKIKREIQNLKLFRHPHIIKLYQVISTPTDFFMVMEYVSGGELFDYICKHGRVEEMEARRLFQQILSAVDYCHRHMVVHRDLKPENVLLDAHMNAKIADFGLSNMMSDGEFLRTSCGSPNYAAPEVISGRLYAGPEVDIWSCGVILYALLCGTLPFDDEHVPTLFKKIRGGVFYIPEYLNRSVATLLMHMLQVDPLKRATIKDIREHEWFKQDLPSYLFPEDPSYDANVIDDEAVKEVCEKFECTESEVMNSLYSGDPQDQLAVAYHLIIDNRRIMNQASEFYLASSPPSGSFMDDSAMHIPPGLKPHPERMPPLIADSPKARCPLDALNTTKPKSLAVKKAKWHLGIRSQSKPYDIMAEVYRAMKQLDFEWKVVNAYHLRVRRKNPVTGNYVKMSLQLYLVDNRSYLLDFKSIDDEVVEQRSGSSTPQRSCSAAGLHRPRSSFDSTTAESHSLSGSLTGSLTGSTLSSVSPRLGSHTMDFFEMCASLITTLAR

Ribosomal protein S6 kinase alpha-3 (Homo sapiens), sequence (P51812 whole entry): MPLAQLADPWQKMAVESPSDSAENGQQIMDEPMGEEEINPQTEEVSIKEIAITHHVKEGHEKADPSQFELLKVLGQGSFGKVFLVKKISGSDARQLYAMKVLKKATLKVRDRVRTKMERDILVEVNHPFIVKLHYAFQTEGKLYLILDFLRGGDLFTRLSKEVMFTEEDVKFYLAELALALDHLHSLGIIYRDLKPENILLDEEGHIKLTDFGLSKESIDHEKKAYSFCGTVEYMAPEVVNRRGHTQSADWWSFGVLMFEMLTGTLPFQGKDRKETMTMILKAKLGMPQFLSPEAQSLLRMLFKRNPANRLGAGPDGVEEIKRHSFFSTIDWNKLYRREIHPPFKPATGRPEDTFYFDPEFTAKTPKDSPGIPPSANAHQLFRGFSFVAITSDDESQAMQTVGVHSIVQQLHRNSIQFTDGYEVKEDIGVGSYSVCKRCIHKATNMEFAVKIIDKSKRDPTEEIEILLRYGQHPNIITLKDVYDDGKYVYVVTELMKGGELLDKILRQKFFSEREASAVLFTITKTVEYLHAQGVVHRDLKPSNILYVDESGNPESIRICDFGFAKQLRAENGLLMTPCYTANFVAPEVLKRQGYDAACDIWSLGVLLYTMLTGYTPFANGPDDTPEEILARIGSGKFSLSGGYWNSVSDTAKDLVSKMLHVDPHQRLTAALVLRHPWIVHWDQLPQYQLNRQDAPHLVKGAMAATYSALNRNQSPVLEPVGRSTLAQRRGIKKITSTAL
5'-AMP-activated protein kinase catalytic subunit alpha-1 (Homo sapiens), sequence (Q13131 whole entry, looked up): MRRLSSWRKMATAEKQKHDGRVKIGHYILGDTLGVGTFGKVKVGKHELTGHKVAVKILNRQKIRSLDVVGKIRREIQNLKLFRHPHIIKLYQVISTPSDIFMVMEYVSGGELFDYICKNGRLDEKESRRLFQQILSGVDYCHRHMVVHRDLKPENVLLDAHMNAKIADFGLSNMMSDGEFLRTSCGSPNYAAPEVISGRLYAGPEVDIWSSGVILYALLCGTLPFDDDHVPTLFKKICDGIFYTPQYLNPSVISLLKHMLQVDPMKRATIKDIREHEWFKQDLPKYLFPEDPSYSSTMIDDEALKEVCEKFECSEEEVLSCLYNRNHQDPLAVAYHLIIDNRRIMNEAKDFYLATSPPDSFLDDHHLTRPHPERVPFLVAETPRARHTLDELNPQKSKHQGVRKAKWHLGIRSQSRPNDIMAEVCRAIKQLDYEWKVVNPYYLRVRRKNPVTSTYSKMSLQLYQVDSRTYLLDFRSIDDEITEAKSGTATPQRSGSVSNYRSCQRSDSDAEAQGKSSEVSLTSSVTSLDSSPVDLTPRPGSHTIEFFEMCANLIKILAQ
Ribosomal protein S6 kinase alpha-1 (Homo sapiens), sequence (Q15418 whole entry): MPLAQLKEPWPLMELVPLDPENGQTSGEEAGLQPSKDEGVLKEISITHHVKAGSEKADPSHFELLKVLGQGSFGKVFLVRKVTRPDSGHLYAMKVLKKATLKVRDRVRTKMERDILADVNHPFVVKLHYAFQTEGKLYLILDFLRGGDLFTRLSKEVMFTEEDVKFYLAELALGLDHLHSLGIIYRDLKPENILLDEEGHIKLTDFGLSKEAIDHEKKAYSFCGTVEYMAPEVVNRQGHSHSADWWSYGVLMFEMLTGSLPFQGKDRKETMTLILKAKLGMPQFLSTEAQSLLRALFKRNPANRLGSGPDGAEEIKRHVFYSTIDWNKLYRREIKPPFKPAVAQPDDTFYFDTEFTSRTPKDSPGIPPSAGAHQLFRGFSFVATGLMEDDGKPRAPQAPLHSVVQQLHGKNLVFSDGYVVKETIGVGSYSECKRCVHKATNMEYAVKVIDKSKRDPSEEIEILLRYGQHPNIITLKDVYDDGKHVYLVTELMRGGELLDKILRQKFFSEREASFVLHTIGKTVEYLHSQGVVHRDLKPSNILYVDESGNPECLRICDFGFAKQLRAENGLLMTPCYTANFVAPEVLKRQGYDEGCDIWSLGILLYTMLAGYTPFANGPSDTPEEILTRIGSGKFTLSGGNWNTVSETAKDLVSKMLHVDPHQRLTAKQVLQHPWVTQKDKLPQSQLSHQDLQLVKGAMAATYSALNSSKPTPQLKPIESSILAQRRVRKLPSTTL
Rho-associated protein kinase 1 (Homo sapiens), sequence (Q13464 2-1354 limits assumed): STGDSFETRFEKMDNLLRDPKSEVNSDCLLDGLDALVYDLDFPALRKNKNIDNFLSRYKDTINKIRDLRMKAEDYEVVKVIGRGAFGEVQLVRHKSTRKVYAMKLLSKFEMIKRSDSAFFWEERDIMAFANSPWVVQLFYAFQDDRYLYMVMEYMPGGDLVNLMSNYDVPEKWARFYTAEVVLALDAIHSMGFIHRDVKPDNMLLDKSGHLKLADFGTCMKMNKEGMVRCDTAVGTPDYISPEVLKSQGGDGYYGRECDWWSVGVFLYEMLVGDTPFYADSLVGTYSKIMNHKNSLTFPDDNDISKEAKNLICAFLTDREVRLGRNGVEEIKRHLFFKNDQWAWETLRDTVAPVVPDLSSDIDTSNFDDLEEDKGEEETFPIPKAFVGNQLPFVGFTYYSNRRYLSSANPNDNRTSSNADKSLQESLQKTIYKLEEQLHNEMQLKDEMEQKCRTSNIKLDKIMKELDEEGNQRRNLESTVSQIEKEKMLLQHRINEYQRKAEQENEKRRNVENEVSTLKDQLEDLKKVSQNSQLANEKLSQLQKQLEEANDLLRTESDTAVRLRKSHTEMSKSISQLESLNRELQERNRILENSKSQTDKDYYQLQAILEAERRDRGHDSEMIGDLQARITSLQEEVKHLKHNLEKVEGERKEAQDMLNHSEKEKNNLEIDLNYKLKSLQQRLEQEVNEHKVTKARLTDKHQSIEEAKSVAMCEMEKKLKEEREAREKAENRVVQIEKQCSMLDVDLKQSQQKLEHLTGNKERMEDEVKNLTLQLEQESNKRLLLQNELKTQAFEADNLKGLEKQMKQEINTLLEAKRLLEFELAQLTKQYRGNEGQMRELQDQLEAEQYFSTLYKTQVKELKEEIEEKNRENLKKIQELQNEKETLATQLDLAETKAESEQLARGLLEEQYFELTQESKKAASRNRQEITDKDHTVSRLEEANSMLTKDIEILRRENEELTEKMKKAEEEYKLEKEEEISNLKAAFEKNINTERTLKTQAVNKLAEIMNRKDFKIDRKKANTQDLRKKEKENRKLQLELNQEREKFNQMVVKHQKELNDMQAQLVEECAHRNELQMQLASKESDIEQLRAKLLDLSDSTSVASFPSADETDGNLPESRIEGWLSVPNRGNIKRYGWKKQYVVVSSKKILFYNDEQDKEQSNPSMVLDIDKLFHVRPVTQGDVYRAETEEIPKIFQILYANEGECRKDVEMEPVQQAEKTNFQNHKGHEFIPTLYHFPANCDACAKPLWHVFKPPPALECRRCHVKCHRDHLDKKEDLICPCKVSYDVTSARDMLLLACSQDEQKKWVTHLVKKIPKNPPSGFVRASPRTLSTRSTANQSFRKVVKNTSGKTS
Ribosomal protein S6 kinase alpha-2 (Homo sapiens), sequence (Q15349 whole entry): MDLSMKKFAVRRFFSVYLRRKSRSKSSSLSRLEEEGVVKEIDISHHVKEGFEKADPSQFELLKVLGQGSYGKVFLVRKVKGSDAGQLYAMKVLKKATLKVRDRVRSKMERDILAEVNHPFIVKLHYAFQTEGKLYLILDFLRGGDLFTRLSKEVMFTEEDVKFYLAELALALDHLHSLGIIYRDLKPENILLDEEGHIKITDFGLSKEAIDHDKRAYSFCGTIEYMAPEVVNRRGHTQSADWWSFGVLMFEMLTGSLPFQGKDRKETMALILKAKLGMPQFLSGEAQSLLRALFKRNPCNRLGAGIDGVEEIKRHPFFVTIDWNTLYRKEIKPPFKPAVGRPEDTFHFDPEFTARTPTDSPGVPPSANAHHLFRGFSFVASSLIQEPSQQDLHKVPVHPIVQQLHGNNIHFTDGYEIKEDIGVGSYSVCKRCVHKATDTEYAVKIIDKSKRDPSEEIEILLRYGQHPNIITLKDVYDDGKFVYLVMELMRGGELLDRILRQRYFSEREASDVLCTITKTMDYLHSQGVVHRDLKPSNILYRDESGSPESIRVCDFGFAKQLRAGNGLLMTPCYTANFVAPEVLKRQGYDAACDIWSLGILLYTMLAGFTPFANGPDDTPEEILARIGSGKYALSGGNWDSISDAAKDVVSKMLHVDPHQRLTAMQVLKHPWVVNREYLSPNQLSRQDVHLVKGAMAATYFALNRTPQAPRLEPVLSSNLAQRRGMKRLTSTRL

Consider `Cc1cc(O)cc(C)c1/C=C/c1cncc(C(=O)N(C)C)c1`, for which the inhibition is 1.38% in assay [1]; 1.81% in [2]; 3.8% in [3]; 1.88% in [4]; 3.54% in assay [5]; 1.25% in [6]. Moreover, the inhibition in assay [7] was 2.65%; in assay [8] it was 0.28%; in assay [9] it was 2.22%; in assay [10], 1.12%; in assay [11], 1.77%; in [12], 1.71%. Further, the inhibition is 2.5% in assay [13]; -0.51% in assay [14]; 2.83% in assay [15]; 4.43% in assay [16]; 0% in [17]; 2.63% in assay [18]. The inhibition in [19] was determined as 1.76%; in [20], 1.57%.

`COc1ccc(-c2nn3ncccc3c2-c2ccnc(Nc3cccc(C(F)(F)F)c3)n2)cc1`: the inhibition in assay [1] is 0.6%; in [2], 2.74%; in [3], 1.41%; in assay [4], 1.07%; in assay [5], 2.11%; in assay [6], 1.27%. For the same molecule, the inhibition stood at 1.97% in [7]; 1.64% in assay [8]; 2.11% in assay [9]; 0.81% in assay [10]; 0.26% in [11]; 1.37% in assay [12]. Besides, the inhibition was found to be 2.02% in assay [13]; 1.57% in [14]; 4.94% in assay [15]; 3.1% in assay [16]; 3.41% in [17]; 2.78% in assay [18]. Further, the inhibition came to 3.84% in assay [19] and 1.06% in assay [20].

As for `N#Cc1c(NC(=O)c2ccccc2F)sc2c1CCCC2`, the inhibition in assay [1] is 0.92%; in [2], -0.61%; in [3] it was 0.55%; in assay [4], 0.59%; in [5], 1.03%; in assay [6], 0.77%. For the same molecule, the inhibition was 2.33% in [7]; -0.49% in assay [8]; 0.67% in [9]; -0.24% in [10]; 0.41% in assay [11]; 0.71% in assay [12]. The inhibition is 0.65% in assay [13]; -4.27% in assay [14]; -5.49% in assay [15]; -2.68% in assay [16]; -2.69% in [17]; -0.84% in assay [18]. Besides, the results for the inhibition in [19] and in [20] were 0.73% and 1.26%, respectively.

In the case of `CN(C)C(=O)O[C@@H]1CN[C@@H](C#Cc2cc3ncnc(Nc4ccc(OCc5cccc(F)c5)c(Cl)c4)c3s2)C1`, the inhibition in [1] is 1.13%; in assay [2], -1.58%; in [3], -0.74%; in assay [4] it was 0.43%; in assay [5], 0.71%; in assay [6] it was 0.2%. Moreover, the inhibition worked out at 1.13% in assay [7]; 0.12% in [8]; 2.54% in assay [9]; 0.51% in [10]; 1.1% in [11]; 0.97% in assay [12]. In addition, the inhibition in [13] is 0.35%; in assay [14], -1.98%; in assay [15], 1.45%; in [16], -0.94%; in [17], -0.47%; in assay [18], 1.21%. The inhibition is -0.92% in assay [19] and -1.56% in [20].

`Cc1cc(Cl)cc2c1NC(=O)C2=NNc1ccc(S(N)(=O)=O)cc1`: the inhibition in assay [1] is 0.46%; in assay [2], 2.77%; in assay [3], 4.97%; in assay [4], 2.28%; in [5], 4.19%; in assay [6], 1.6%. In addition, the inhibition in assay [7] was 3.02%; in assay [8] it was 2.57%; in assay [9] it was 1.19%; in assay [10] it was 0.74%; in assay [11], 1.2%; in [12], 2.17%. For the same molecule, the inhibition in assay [13] worked out at 3.67%; in assay [14] it was 1.33%; in assay [15], 7.78%; in assay [16], 2.89%; in assay [17], 5.67%; in assay [18] it was 1.67%. Also, the inhibition is 4.05% in assay [19] and -0.13% in assay [20].

As to `CC(C)c1ccc2c(c1)NC(=O)/C2=N/Nc1ccc(S(N)(=O)=O)cc1`, the inhibition in [1] was -1.28%; in [2], -1.58%; in [3], -0.82%; in [4] it was 0.52%; in [5], 0.63%; in [6], -0.56%. In addition, the inhibition in assay [7] is 2.05%; in assay [8], 1%; in [9] it was 2.15%; in assay [10], -0.83%; in assay [11], 0.17%; in assay [12], 0.54%. The inhibition was 0.73% in [13]; 5.31% in assay [14]; -4.03% in [15]; 4.97% in [16]; -1.88% in assay [17]; -0.83% in assay [18]. Moreover, the values for the inhibition in assay [19] and in [20] were 0.29% and 1.03%, respectively.
